Results: PubChem BioAssay
The source made the active and inactive calls.

Tests used:
[1] = compounds binding Alexa647 anti-His antibody – biochemical, small-molecule microarray, 635 nm fluorescence, artefact control for SMM control protein annotation, primary screen (AID 1128); settings: higher = more signal;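 also: score merges feature fluorescence with signal-to-noise for each printed compound spot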
[2] = system: Human papillomavirus type 1a E7 protein (residues 1-88); experiment: HPV1a E7 small-molecule binders, primary screen, biochemical, small-molecule microarray, residues 1-88, 635 nm (AID 1129); settings: small-molecule microarray binding, fluorescence 635 nm; higher = more signal
[3] = biological target: Focal adhesion kinase 1 (Homo sapiens) (UniProt Q05397); experiment: PTK2 protein binding on printed compound slides – biochemical, small-molecule microarray, 635/667 nm fluorescence, BSA, DTT, primary screen (AID 1130); settings: 635 nm fluorescence, higher = more signal;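 also: composite of spot emission at 667 nm and signal to noise over triplicate slides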
[4] = system: Fibrinogen (Alexa647-labelled); experiment: Alexa647-fibrinogen binding to printed small molecules – biochemical, small-molecule microarray, 635/667 nm fluorescence, artefact control for SMM control-protein annotation, profiling panel (AID 1131); settings: fibrinogen-A647 binding fluorescence, higher = more signal;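 also: z-score merges 667 nm fluorescence with per-spot signal-to-noise over triplicate slides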
[5] = biological target: Follistatin (Homo sapiens) (UniProt P19883); experiment: FST protein binding to printed compounds – biochemical, small-molecule microarray, 635/667 nm fluorescence, primary screen (AID 1132); settings: 635 nm fluorescence, higher = more signal
[6] = biological target: Fibroblast growth factor 2 (Homo sapiens) (UniProt P09038); experiment: basic fibroblast growth factor binding to printed compounds – biochemical, small-molecule microarray, 635/667 nm fluorescence, primary screen (AID 1133); settings: FGF2, fluorescence 635/667, higher = more signal
[7] = JC-1 mitochondrial potential readout, lung cancer cells – cell-based, A549, JC-1 fluorescence, basal, 24 h, 100 nL, profiling panel (AID 1138); settings: higher = more signal;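 also: A549 lung adenocarcinoma cells under basal conditions with no added stimulus; test concentration not given here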
[8] = system: Lefty1; experiment: Lefty1 protein binding to printed compounds – biochemical, small-molecule microarray, 635/667 nm fluorescence, primary screen (AID 1139); settings: fluorescence 635/667, higher = more signal
[9] = system: wheat germ agglutinin (Triticum aestivum), Alexa647-labelled; experiment: Alexa647-WGA lectin binding to printed small molecules – biochemical, small-molecule microarray, 635/667 nm fluorescence, artefact control for SMM control-protein annotation, profiling panel (AID 1140); settings: WGA-A647 binding, 635 nm fluorescence, higher = more signal;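 also: score merges 667 nm feature emission with signal to noise over triplicate slides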
[10] = biological target: Luciferin 4-monooxygenase (Photinus pyralis) (UniProt P08659); experiment: inhibition of purified Photinus pyralis luciferase – biochemical, luminescence, purified enzyme, 2006 set, primary screen (AID 1141); settings: purified firefly luciferase, SteadyGlo luminescence, 30 min; higher = more signal, called active from +8 up or from −8 down;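 also: cell-free assay with purified firefly luciferase at 100 ng per well in PBS; test concentration not given here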
Sequence of Luciferin 4-monooxygenase (Photinus pyralis) (P08659 whole entry, looked up): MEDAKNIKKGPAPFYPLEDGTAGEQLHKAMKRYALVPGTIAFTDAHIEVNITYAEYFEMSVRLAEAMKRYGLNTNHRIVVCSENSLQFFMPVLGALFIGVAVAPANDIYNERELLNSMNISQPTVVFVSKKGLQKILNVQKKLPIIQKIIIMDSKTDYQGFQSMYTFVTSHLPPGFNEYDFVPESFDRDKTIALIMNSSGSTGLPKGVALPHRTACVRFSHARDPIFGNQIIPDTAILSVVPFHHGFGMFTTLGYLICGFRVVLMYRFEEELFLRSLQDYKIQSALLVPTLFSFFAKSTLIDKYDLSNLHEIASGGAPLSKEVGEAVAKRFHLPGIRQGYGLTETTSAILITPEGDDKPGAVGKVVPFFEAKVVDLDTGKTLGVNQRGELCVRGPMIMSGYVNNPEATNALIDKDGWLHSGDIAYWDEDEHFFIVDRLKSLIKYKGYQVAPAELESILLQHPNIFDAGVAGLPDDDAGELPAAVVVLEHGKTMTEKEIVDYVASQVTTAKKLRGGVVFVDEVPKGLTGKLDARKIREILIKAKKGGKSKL

Sequence of Follistatin (Homo sapiens) (P19883 whole entry, looked up): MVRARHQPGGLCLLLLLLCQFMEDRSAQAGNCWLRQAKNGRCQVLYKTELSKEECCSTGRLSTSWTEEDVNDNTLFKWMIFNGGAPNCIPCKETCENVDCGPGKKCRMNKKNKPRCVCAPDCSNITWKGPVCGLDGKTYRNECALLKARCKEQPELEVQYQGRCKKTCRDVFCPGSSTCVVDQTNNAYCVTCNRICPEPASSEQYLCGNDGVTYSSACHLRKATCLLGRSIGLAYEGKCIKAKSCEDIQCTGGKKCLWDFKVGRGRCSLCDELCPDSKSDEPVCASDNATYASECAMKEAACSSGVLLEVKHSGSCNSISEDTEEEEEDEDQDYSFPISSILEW
Sequence of Fibroblast growth factor 2 (Homo sapiens) (P09038 whole entry, looked up): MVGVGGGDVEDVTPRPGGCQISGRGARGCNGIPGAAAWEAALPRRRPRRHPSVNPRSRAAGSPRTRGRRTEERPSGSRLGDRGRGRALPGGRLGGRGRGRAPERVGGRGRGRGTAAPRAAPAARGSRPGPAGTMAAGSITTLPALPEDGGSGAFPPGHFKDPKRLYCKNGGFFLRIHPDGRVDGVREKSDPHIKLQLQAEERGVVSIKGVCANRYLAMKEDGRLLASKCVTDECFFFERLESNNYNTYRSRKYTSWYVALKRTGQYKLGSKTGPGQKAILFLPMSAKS
Sequence of Focal adhesion kinase 1 (Homo sapiens) (Q05397 whole entry, looked up): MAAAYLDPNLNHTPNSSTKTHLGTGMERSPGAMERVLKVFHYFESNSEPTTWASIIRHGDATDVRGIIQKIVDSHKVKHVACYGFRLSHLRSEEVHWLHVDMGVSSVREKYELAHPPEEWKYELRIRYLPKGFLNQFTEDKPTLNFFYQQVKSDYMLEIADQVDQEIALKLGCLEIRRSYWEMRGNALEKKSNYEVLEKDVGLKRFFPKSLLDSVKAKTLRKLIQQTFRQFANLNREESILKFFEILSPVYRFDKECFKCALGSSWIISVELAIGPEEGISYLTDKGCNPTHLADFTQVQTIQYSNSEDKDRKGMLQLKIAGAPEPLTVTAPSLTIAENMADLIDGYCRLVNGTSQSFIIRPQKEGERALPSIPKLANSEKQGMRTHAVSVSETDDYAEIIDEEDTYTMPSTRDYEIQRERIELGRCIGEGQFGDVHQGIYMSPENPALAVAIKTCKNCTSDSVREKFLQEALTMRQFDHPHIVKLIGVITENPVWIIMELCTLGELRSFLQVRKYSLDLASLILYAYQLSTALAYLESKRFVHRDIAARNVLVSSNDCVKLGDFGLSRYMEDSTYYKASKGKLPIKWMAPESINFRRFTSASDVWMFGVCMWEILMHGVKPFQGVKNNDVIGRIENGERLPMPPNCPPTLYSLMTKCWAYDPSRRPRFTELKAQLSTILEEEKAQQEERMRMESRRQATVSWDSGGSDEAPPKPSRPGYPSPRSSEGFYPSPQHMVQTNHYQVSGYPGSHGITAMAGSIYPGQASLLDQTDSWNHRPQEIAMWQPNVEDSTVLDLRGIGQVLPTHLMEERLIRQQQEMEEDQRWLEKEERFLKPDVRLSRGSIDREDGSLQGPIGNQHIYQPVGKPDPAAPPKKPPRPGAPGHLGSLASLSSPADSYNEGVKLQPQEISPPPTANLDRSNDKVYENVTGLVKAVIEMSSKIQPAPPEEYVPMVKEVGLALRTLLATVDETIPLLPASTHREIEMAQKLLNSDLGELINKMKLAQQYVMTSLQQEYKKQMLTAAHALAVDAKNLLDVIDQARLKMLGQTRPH

SMILES	composite z-score [1]	composite z-score [2]	composite z-score [3]	composite z-score [4]	composite z-score [5]	composite z-score [6]	z-score [7]	composite z-score [8]	composite z-score [9]	z-score [10]
CCCCC=C[C@@H](NC(=O)OCc1ccccc1Cl)c1ccccc1	0.361	1.25	0.128	0.979	1.19	-0.172	-1.55	0.868	0.385	0.488 (inactive)
COCC(=C=CC[C@H](O)c1ccc(OCCO)cc1)CCO	0.434	0.633	-0.225	-0.142	1.41	1.06	0.63	1.56	-0.335	-1.36 (inactive)
CCCNC(=O)[C@@]1(Sc2ccc(C)cc2)CC(=O)N(C2Cc3ccccc3C2)[C@@H]1c1ccc(CO)cc1I	1.59	0.255	0.371	0.34	1.01	-0.209	1.87	0.489	0.157	-0.767 (inactive)
C=C(COC)/C(=C/C[C@H](OC(=O)c1ccncc1)c1ccc(CO)o1)c1cnc2ccccc2c1	0.283	1.15	0.382	0.271	1.25	0.222	0.818	1.57	0.734	-1.72 (inactive)
C#CCN([C@@H](Cc1ccccc1)C(=O)OC)[C@@H](/C=C/C1CC1)[C@H](O)Cc1ccccc1	-0.429	-0.515	-0.157	-0.873	0.722	-0.0248	3.45	0.166	0.0211	0.412 (inactive)
COc1ccc([Si](C)(C)[C@@H]2[C@@H](CCO)O[C@]3(C(=O)N(Cc4ccccc4)c4ccc(NC(=O)[C@H](C)O)cc43)[C@H]2C)cc1	0.888	1.21	1.04	0.851	1.2	0.462	-0.955	1.29	0.417	0.265 (inactive)
O=C1C[C@]2(c3ccc([N+](=O)[O-])cc3)C(=O)N(C3CC3)c3cc(CO)ccc3[C@H]2N1CC12CC3CC(CC(C3)C1)C2	-0.496	-0.336	-0.421	-0.168	-0.579	-0.364	-1.17	-1.5	-0.456	-0.124 (inactive)
C=C(/C(=C/C[C@H](OC(=O)c1ccncc1)c1ccc(CO)o1)c1cnc2ccccc2c1)C(C)C	1.29	1.19	0.0621	0.866	1.31	1.18	0.909	1.34	1.08	-2.9 (inactive)
CC(C)(C)OC(=O)CC[C@@]1(C(=O)NCC(O)CO)N=C(c2ccc(OCCCO)cc2)O[C@@H]1c1ccccc1CN=[N+]=[N-] (stereo not given in full)	1.41	0.98	0.426	0.91	0.716	0.337	0.404	-0.0839	0.299	-1.78 (inactive)
C#CCN(Cc1ccccc1Br)[C@H](/C=C/c1ccccc1)[C@@H](O)Cc1ccccc1	0.244	-0.548	-0.082	-1.24	-1.25	-1.23	0.921	-0.62	-0.351	-0.629 (inactive)
COc1ccc([Si](C)(C)[C@@H]2[C@@H](CCO)O[C@]3(C(=O)N(Cc4ccccc4)c4ccc(N5CCOC5=O)cc43)[C@H]2C)cc1	0.515	1.11	-0.0211	0.661	0.36	0.19	-0.771	0.49	0.896	0.6 (inactive)
COc1ccc(C#Cc2ccc3c(c2)[C@]2(C(=O)N3)[C@H](c3ccc(OCCO)cc3)N3[C@H](c4ccccc4)[C@H](c4ccccc4)OC(=O)[C@H]3[C@@H]2C(=O)NC[C@H](O)c2ccccc2)cc1	0.825	1.23	0.116	0.928	0.789	1.05	-1.54	0.906	0.887	-0.0696 (inactive)
C=CCN1C(=O)[C@]2(CCS(=O)(=O)c3ccccc3)N=C(c3ccc(OCCCO)cc3)O[C@@H]2c2ccccc21	2.73	1.23	1.29	0.891	1.31	1.47	1.3	0.825	1.19	-2.23 (inactive)
CCOC(=O)C[C@H]1[C@H](OC(=O)c2cc3ccccc3oc2=O)[C@@H](NC(=O)CC(C)C)c2cc(OCCCO)ccc2N1C(=O)c1ccc2ccccc2n1	0.672	0.686	0.223	0.807	1.03	1.51	-0.551	0.903	0.0235	0.425 (inactive)
COCCCNC(=O)[C@@H]1c2ccccc2C(=O)N(C(C)C)[C@H]1c1ccc(CO)cc1	-0.255	-0.264	0.37	-0.335	0.681	0.105	0.448	-0.109	-0.199	-0.604 (inactive)
O=C1C2C=CC(C(O)c3ccco3)N(Nc3ccccc3F)C2C(=O)N1c1ccccc1 (stereo not given)	0.0678	0.512	0.705	0.791	0.235	-0.327	-0.537	-0.531	0.826	-0.0425 (inactive)
[N-]=[N+]=Nc1ccccc1C[C@]1(C(=O)O)COC(c2ccc(OCCCO)cc2)=N1	-0.047	-0.914	0.0699	-1.45	-0.224	-0.717	-0.991	-0.843	0.396	-13.9 (active)
[N-]=[N+]=Nc1ccccc1[C@@H]1OC(c2ccc(OCCCO)cc2)=N[C@]1(Cc1ccccc1)C(=O)O	1.87	1.21	0.854	0.803	1.31	0.32	0.506	-0.028	1.09	-9.46 (active)
